# From the supplement of paper PMC13380429
# System: Vero E6 infected with SARS-CoV-2
# Test: morphology score (similarity to uninfected cells); higher = more like uninfected cells
# Conditions: 24 h
row,Structure (SMILES),morphology score
1,CNC(=O)c1nn(C)c2c1C(C)(C)Cc1cnc(Nc3ccc(N4CCN(C)CC4)cc3)nc1-2 (10 µM),-0.142
2,CC1Oc2cc(cnc2N)-c2c(nn(C)c2C#N)CN(C)C(=O)c2ccc(F)cc21 (centres undefined) (0.833333 µM),0.32
3,CC1=C(C)C(=O)C(C(CCCCCC(=O)O)c2ccccc2)=C(C)C1=O (centres undefined) [seratrodast] (10 µM),0.0459
4,O=C(O)CC[C@H]1CC[C@@](c2cc(F)ccc2F)(S(=O)(=O)c2ccc(Cl)cc2)CC1 (10 µM),0.0148
5,COc1cc2c(cc1OC)CC(=O)N(CCCN(C)C[C@H]1Cc3cc(OC)c(OC)cc31)CC2 [ivabradine] (10 µM),0.15
6,CC(C)(C)c1ccc(CN(Cc2cccc(OCC(=O)O)c2)S(=O)(=O)c2cccnc2)cc1 [evatanepag] (10 µM),-0.0093
7,c1cc2c3c(c1)c1c(n3CCNC2)CCCC1 (10 µM),-0.0322
8,c1ccc2c(CC3=NCCN3)cccc2c1 [naphazoline] (10 µM),0.146
9,Cc1[nH]cnc1CN1CCc2c(c3ccccc3n2C)C1=O [alosetron] (10 µM),-0.0421
10,COc1ccc2[nH]c([S+]([O-])Cc3ncc(C)c(OC)c3C)nc2c1 (centres undefined) [omeprazole] (10 µM),0.0924
11,CCN1CCCC1=O [1-ethyl-2-pyrrolidone] (10 µM),0.128
12,CC[C@H]1CN2CC[C@H]1C[C@@H]2[C@@H](O)c1ccnc2ccc(OC)cc12 [hydroquinidine] (10 µM),0.301
13,CC(C)(C)c1ccc(S(=O)(=O)NCc2ccc(C(=O)Nc3cccnc3)cc2)cc1 (0.833333 µM),0.0631
14,COC(=O)[C@H](CC(C)C)NC(=O)[C@@H](N)CC(C)C [leucylleucine-methyl-ester] (10 µM),0.113
15,C[N+]12CCC(CC1)C(OC(=O)C(O)(c1ccccc1)c1ccccc1)C2 (centres undefined) [clidinium] (10 µM),-0.064
16,CS(=O)(=O)c1ccc(C2=C(c3ccccc3)C(=O)OC2)cc1 [rofecoxib] (10 µM),0.0705
17,C=C(C)[C@@H]1[C@H]2OC(=O)[C@@H]1[C@]1(O)C[C@H]3O[C@]34C(=O)O[C@H]2[C@]14C [picrotoxinin] (10 µM),0.0677

row,Structure (SMILES),morphology score
1,O=C(CCCCC(=O)Nc1c(I)cc(I)c(C(=O)O)c1I)Nc1c(I)cc(I)c(C(=O)O)c1I [iodipamide] (10 µM),0.0415
2,O=C(Nc1cc(C(F)(F)F)ccc1O)Nc1cc(C(F)(F)F)ccc1O (10 µM),0.119
3,CC1=CC[C@@H](C(C)(C)O)C[C@@H]1O [sobrepin] (10 µM),-0.0987
4,CNC(=C[N+](=O)[O-])NCCSCc1ccc(CN(C)C)o1 [ranitidine] (10 µM),-0.0967
5,CCc1cnc(N2CCC(c3nc(COc4ccc(-n5cnnn5)cc4)cs3)CC2)nc1 (10 µM),0.0438
6,NC(=S)N/N=C/c1coc2ccccc2c1=O.[Cl][Cu][Cl] (10 µM),-0.124
7,COc1ccc(C2CNC(=O)C2)cc1OC1CCCC1 (centres undefined) [rolipram] (10 µM),0.39
8,O=C(O)[C@@H]1C[C@@H](C2CCCCC2)CN1C(=O)CP(=O)(O)CCCCc1ccccc1 [fosinoprilat] (10 µM),0.0775
9,Cc1ccc2cc(-c3c(C)ccc(C(=O)c4c(-c5ccccc5)n(C)n(-c5ccccc5)c4=O)c3N)ccc2n1 (10 µM),0.0631
10,Cc1ccc(O)c([C@H](CCN(C(C)C)C(C)C)c2ccccc2)c1 [tolterodine] (10 µM),0.35
11,NC(=O)CN1CC[C@@H](NC(=O)[C@@H]2CCCN2)C1=O (10 µM),0.096
12,CC=CC1=C(C(=O)O)N2C(=O)[C@@H](NC(=O)[C@H](N)c3ccc(O)cc3)[C@H]2SC1 (mixture of isomers) [cefprozil] (10 µM),0.273
13,NC12CC3CC(CC(C3)C1)C2 [amantadine] (10 µM),-0.265
14,O=[N+]([O-])/N=C1\NCCN1Cc1ccc(Cl)nc1 [imidacloprid] (10 µM),0.114
15,COC(=O)C1=C(C)NC(C)=C(C(=O)NCCCN2CCC(c3ccccc3)(c3ccccc3)CC2)C1c1ccc([N+](=O)[O-])cc1 (centres undefined) (0.833333 µM),0.212
16,N#C/C(=C\c1cccn1S(=O)(=O)c1cccc([N+](=O)[O-])c1)S(=O)(=O)c1ccc(F)cc1 (10 µM),-0.181
17,COc1ccc(-n2[nH]c3c4c(ncc3c2=O)CCCCC4)cc1 (10 µM),0.194
